Measurements published in PubChem BioAssay (Tox21).
Results filed as inconclusive are left out. Active and inactive are the calls of the source. Unless noted, calls follow the shape of the dose curve; as a rule, active = well fitted curve in the direction sought with a large enough effect in the repeat runs; inconclusive = weak or mixed curves; inactive = no such curve, though single readings can be large; an effect the other way counts as inactive or inconclusive.

Assays:
[1] = A CellTox Green Cytotoxicity Assay to monitor cytotoxicity in HEK293 cells - 32 hour (AID 1224881); also: nearly all actives have a fitted effect of over 40% in size
Outline: (§1)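 Tox21 screen in HEK293: membrane-impermeant cyanine dye fluoresces on binding dead-cell DNA; compound pinned 5 h post-seeding, plates held at 37 C, signal read repeatedly through 40 h.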

[2] = A CellTox Green Cytotoxicity Assay to monitor cytotoxicity in HepG2 cells - 0 hour (AID 1224882); also: nearly all actives have a fitted effect of over 35% in size
Outline: (§2)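 Measurements at 0, 8, 16, 24, 32 and 40 h of treatment captured CellTox Green fluorescence in HepG2 cells that had been co-plated with reagent and preincubated 5 h at 37 C/5% CO2.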

[3] = A CellTox Green Cytotoxicity Assay to monitor cytotoxicity in HepG2 cells - 32 hour (AID 1224883); also: nearly all actives have a fitted effect of over 50% in size
Outline: as §2

[4] = A CellTox Green Cytotoxicity Assay to monitor cytotoxicity in HEK293 cells - 8 hour (AID 1224884); also: nearly all actives have a fitted effect of over 35% in size
Outline: as §1

[5] = qHTS RealTime-Glo MT Cell Viability Assay in HepG2 cells - 16 hour (AID 1224885); also: nearly all actives have a fitted effect of over 50% in size
Outline: (§3)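 HepG2 cells (600/well) were dispensed with RealTime-Glo reagents, incubated 5 h at 37 °C, then treated with compounds in DMSO for up to 40 h. Nonlytic NanoLuc luminescence reflecting viable cells was read at each stated time point.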

[6] = qHTS RealTime-Glo MT Cell Viability Assay in HEK293 cells - 24 hour (AID 1224886); also: top concentration of the series differs between compounds; nearly all actives have a fitted effect of over 50% in size
Outline: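 HEK293 cells seeded with NanoLuc/prosubstrate reagent, rested 5 h at 37 C, then dosed and kept at 37 C up to 40 h. Nonlytic real-time luminescence from viable cells read at 0, 8, 16, 24, 32 and 40 h.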

[7] = qHTS RealTime-Glo MT Cell Viability Assay in HEK293 cells - 8 hour (AID 1224887); also: top concentration of the series differs between compounds; nearly all actives have a fitted effect of over 50% in size
Outline: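 HEK293 + NanoLuc + prosubstrate, 600 cells/well; 5 h, 37 C/5% CO2; compound 23 nL in DMSO by pintool; 37 C; luminescence read at 0, 8, 16, 24, 32 and 40 h time points.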

[8] = A CellTox Green Cytotoxicity Assay to monitor cytotoxicity in HEK293 cells - 16 hour (AID 1224888); also: nearly all actives have a fitted effect of over 35% in size
Outline: as §1

[9] = qHTS RealTime-Glo MT Cell Viability Assay in HepG2 cells - 0 hour (AID 1224889); also: nearly all actives have a fitted effect of over 50% in size
Outline: as §3

[10] = A CellTox Green Cytotoxicity Assay to monitor cytotoxicity in HepG2 cells - 8 hour (AID 1224890); also: nearly all actives have a fitted effect of over 45% in size
Outline: as §2

[11] = qHTS assay to identify small molecule antagonists of the estrogen receptor alpha (ER-alpha) signaling pathway using the BG1 cell line in the presence of 0.1 nM 17-beta-estradiol - cell viability counter screen (AID 1259241); also: nearly all actives have a fitted effect of over 40% in size
Outline: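 Estradiol-stimulated (0.1 nM) VM7Luc4E2 cells exposed to compounds 22 hr; viability measured by fluorescence of cleaved CellTiter-Fluor substrate after 30 min.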

[12] = qHTS assay to identify small molecule antagonists of the androgen receptor (AR) signaling pathway using the MDA cell line in the presence of 0.5 nM R1881 - cell viability counter screen (AID 1259242); also: nearly all actives have a fitted effect of over 45% in size
Outline: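 Concentration-response screen of compounds for toxicity in MDA-kb2 reporter cells: 16 hr at 37C with 0.5 nM R1881, endpoint live-cell protease fluorescence measured in the reporter wells.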

[13] = qHTS assay to identify small molecule HDAC inhibitors (AID 1259364);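 also: wild-type HCT-116 cells with endogenous class I/II HDAC activity; top concentration of the series differs between compounds; nearly all actives have a fitted effect of over 45% in size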
Outline: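 Screening used wild-type human colon HCT-116 cells incubated overnight, dosed with compounds for 2 hours, and assayed with a homogeneous luminogenic HDAC I/II reagent for 30 minutes at room temperature.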

[14] = qHTS assay to identify small molecule agonists of the sonic hedgehog signaling (Shh) pathway - cell viability counter screen (AID 1259366); also: nearly all actives have a fitted effect of over 50% in size
Outline: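 Same-well cytotoxicity read. Gli1-Luc reporter 3T3 cells; compounds 24hr, 37C/5% CO2; CellTiter-Fluor fluorescence.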

[15] = qHTS assay to identify small molecule antagonists of the sonic hedgehog signaling (Shh) pathway - cell viability counter screen (AID 1259367); also: nearly all actives have a fitted effect of over 55% in size
Outline: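 Tox21 library chemicals were tested on a Gli1-Luc NIH/3T3 clone (2,000 cells/well) stimulated by conditioned medium; viability was quantified as fluorescence from CellTiter-Fluor reagent added at 23 hr.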

[16] = qHTS assay to identify small molecule agonists of the sonic hedgehog signaling (Shh) pathway (AID 1259368; calls by dose curve;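 also: NIH/3T3-derived 3T3Gli1-Luc cells carrying a stable Gli1-driven firefly luciferase reporter; series mostly up to about 92 µM; nearly all actives have a fitted effect of over 15% in size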)
Outline: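 Hedgehog pathway agonism scored by increased firefly luciferase luminescence in 3T3Gli1-Luc cells treated 24 hr at 37 C; detection used a 30 min room-temperature reagent incubation.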

[17] = qHTS assay to identify small molecule HDAC inhibitors - cell viability counter screen (AID 1259365)
Outline: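 After overnight seeding at 1,500 cells per well, wild-type HCT-116 cultures took up compounds in DMSO for 2hr at 37 C. Viable cell content came from luminescence with CellTiter-Glo.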

[18] = target: Androgen receptor (Homo sapiens) (UniProt P10275); assay: qHTS assay to identify small molecule antagonists of the androgen receptor (AR) signaling pathway using the MDA cell line in the presence of 0.5 nM R1881 (AID 1259243); also: nearly all actives have a fitted effect of over 50% in size
Androgen receptor (Homo sapiens), sequence (P10275 whole entry, looked up): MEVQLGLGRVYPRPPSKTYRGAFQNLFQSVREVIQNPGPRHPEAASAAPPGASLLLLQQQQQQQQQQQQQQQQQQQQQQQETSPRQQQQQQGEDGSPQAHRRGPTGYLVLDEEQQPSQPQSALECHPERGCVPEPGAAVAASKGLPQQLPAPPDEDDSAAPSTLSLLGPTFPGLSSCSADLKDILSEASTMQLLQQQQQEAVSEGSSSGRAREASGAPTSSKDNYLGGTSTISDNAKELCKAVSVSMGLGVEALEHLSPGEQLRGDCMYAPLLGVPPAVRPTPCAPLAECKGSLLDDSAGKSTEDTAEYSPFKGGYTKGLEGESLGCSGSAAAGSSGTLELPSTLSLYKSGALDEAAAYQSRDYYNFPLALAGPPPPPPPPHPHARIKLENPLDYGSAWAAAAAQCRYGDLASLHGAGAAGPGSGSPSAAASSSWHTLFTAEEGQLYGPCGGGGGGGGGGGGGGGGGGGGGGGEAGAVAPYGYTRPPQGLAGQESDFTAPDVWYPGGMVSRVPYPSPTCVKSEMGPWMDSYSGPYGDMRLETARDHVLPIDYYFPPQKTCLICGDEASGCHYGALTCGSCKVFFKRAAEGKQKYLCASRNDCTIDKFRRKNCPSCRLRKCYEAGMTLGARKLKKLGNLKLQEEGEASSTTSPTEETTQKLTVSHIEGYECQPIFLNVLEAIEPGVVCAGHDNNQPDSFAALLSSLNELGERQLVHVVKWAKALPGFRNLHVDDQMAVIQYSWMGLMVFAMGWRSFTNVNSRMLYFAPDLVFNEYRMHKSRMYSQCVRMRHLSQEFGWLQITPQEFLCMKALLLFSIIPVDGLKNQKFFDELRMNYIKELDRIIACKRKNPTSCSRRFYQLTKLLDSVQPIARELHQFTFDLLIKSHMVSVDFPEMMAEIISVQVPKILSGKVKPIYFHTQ
Outline: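 With R1881 held at 0.5 nM (final), compound effects on MMTV-luciferase expression in MDA-kb2 cells were scored by luminescence after a 16 hr, 37C incubation.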

[19] = target: Estrogen receptor (Homo sapiens) (UniProt P03372); assay: qHTS assay to identify small molecule antagonists of the estrogen receptor alpha (ER-alpha) signaling pathway using the BG1 cell line in the presence of 0.1 nM 17-beta-estradiol (AID 1259244); also: nearly all actives have a fitted effect of over 50% in size
Estrogen receptor (Homo sapiens), sequence (P03372 whole entry, looked up): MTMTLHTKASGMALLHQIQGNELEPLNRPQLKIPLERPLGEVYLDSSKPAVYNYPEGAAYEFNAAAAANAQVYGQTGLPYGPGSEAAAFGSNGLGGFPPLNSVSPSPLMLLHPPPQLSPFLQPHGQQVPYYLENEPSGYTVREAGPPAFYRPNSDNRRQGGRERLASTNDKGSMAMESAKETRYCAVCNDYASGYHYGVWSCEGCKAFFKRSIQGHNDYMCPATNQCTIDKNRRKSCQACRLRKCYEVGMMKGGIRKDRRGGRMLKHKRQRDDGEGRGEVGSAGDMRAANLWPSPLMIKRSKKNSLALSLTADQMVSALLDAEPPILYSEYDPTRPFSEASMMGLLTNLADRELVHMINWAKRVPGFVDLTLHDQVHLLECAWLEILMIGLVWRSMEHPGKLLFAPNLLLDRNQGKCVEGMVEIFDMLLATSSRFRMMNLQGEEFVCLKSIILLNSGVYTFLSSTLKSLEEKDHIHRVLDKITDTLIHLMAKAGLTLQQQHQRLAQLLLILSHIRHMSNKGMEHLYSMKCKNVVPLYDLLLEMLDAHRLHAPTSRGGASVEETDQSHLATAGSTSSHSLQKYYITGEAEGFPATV
Outline: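 Compounds were tested against 0.1 nM (final) 17beta-estradiol in VM7Luc4E2 cells, which express full-length ER-alpha and an ERE-luciferase reporter; luminescence was recorded following 22 h exposure.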

Measured: Potency

CC(C)C(=O)OC(=O)C(C)C
not listed: [17] | [18] | [19]
inactive: all other assays above

CCN1CCOCC1
not listed: [9] | [18] | [19]
inactive: all other assays above

Clc1cc(Cl)c(Cl)nc1Cl
not listed: [18] | [19]
inactive: all other assays above

CCN(C=O)CC
not listed: [9] | [18] | [19]
inactive: all other assays above

CC(C#N)(CCC(=O)O)N=NC(C)(C#N)CCC(=O)O (stereo unspecified)
not listed: [18] | [19]
inactive: all other assays above

O=[N+]([O-])c1cncn1CCN1CCOCC1
not listed: [11]
inactive: all other assays above

C=CN1CCCCCC1=O
not listed: [9] | [18] | [19]
inactive: all other assays above
